# KB-3-1 cytotox: KB-3-1 parental cell cytotoxicity | KB-3-1 viability, CellTiter-Glo ATP luminescence, 72 h | Potency, µM (titrated, usually from 46.1 µM), actives largely listed as cytotoxic | actives 1.4% (n = 400,000) | AID 1347075; also: % is scaled to controls: 0 for no effect and ±100 for the full control effect; nearly all actives have a fitted effect of over 60% in size
#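 Parental KB-3-1 adenocarcinoma cells in phenol-red-free DMEM with 10% FBS were pin-treated with compounds at several concentrations, incubated 72 h at 37 °C, and viability read by CellTiter-Glo luminescence; concentration-effect curves were fitted after normalization.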
# ELG1 repair inh: ELG1-dependent DNA repair inhibition; Potency, µM (highest dose often 46.1 µM), inactives show at the highest dose activity change, negative = inhibition, actives largely listed as inhibitors; actives 2.3% (n = 330,000); HEK293T ELG1-luciferase reporter, luminescence, 16 h; DNA damage induced by 5-fluorouridine; also: % is scaled to controls: 0 for no effect and ±100 for the full control effect; nearly all actives have a fitted effect of over 55% in size
#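 In this reporter screen, reduction of luminescence relative to DMSO vehicle indicated activity. Compounds and 5-fluorouridine were added together to 2,000 cells per well, incubated for 16 hr at 37 °C, then developed with ONE-Glo.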
# MCF10A rerep: induces DNA re-replication in MCF 10a normal breast cells; MCF 10A DNA re-replication, Hoechst nuclear intensity, 48 h; Potency, µM (top dose mostly 46.1 µM), for the others: top-dose activity, positive = re-replication, hits mostly activators; actives 2.9% (n = 350,000); also: % of control where 0% means no effect; nearly all actives have a fitted effect of over 50% in size
# SW480 rerep: inducers of DNA re-replication in SW480 colon cancer cells | actives 1.8% (n = 340,000) | SW480 DNA re-replication, Hoechst DNA content imaging, 48 h | Potency, µM (doses to about 46.1 µM), for the others: at the top dose re-replication activation, most hits filed as activators; also: % of control where 0% means no effect; nearly all actives have a fitted effect of over 55% in size
#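 SW480 cells exposed to compounds for 48 hr at 37 C, 5% CO2, then Hoechst-stained 40 min. Nuclear DNA content imaged by fluorescence scanning (405 nm excitation, 500-530 nm emission); re-replication scored as increased high-intensity nuclei.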
# KB-V1 cytotox: kills drug-selected multidrug resistant KB-V1 cells. actives 3.4% (n = 400,000). KB-V1 MDR cells viability, CellTiter-Glo, 72 h. Potency, µM (highest dose often 46.1 µM), actives largely listed as cytotoxic; also: % is scaled to controls: 0 for no effect and ±100 for the full control effect; nearly all actives have a fitted effect of over 60% in size
#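 qHTS viability screen in drug-selected KB-V1 MDR cells: 72 h compound treatment at 37 degrees C, ATP luminescence end point.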
# The depositor's hits bear a star; i = inactive; ? = inconclusive; nt = no result given; [ ] = another dose, or the depositor's remark. Only some compounds are listed: those with a hit (about 8.1% of all), similar ones and a draw of the others. Calls follow the shape of the dose curve; as a rule, active = well fitted curve in the direction sought with a large enough effect; inconclusive = small, poorly fitted or top-dose-only effect, or another doubt; inactive = no such curve, though single readings can be large; an effect the other way counts as inactive or inconclusive. Potency is read from the fitted curve at half-maximal effect.
SMILES,KB-3-1 cytotox,ELG1 repair inh,MCF10A rerep,SW480 rerep,KB-V1 cytotox
COc1ccc2[nH]c(=O)c(CN(Cc3nnnn3Cc3ccccc3)CC3CCCO3)cc2c1 (centres undefined),i,?,4%,?,?
COc1ccc(NC(=O)C2CCCO2)cc1 (centres undefined),i,?,16%,-2%,i
CNc1ccc(Br)cc(C(=O)/C=C/c2cccc(Cl)c2Cl)c1=O,16µM*,0%,16µM*,4%,?
Cc1ccc(O)c(C(=O)/C=C/c2ccc3c(c2)OCCCO3)c1,i,?,13µM*,?,i
CC(=O)OCC1OC(OC2C[C@]3(C)C(CC(O)C4C([C@](C)(CCC=C(C)C)OC5OC(CO)C(O)C(O)C5O)CC[C@]43C)[C@@]3(C)CCC(O)C(C)(C)C23)C(O[C@@H]2OC(C)C(O)C(O)C2O)C(O)C1O (some centres undefined),i,14%,0.52µM*,-8%,i
Cc1ccc(-c2nnc(N3CCN(c4ccccn4)CC3)c3ccccc23)cc1,?,16µM*,?,18%,?
Cc1cccc(C(P(=O)(c2ccccc2)c2ccccc2)P(=O)(c2ccccc2)c2ccccc2)n1,i,11%,2%,-1%,i
Cc1cnc(NC(=O)NCC2CCCC(CNC(=O)Nc3ncc(C)s3)C2)s1 (centres undefined),?,21µM*,?,16%,i
COc1ccc(-c2cc(C(=O)Nc3cccc(S(=O)(=O)NCc4ccco4)c3)c3ccccc3n2)cc1OC,i,5.2µM*,12µM*,?,?
Cc1cc(C)n(-c2ccc(C(=O)Nc3cccc(S(=O)(=O)N(C)C)c3)cc2)n1,?,9.2µM*,10%,-11%,?
O=C(NCCc1csc(-c2ccc(F)cc2)n1)c1cccs1,i,nt,nt,nt,i
Cc1cc(C)nc(Nc2ccc(O)cc2)n1,i,7%,5%,-2%,i
CN1CCOc2ccc(S(=O)(=O)NCCc3ccc(Cl)cc3)cc21,i,0%,13%,3%,i
CC(C)c1nc(SCC(=O)c2ccc(F)cc2)c2ccccc2n1,i,?,3.3µM*,?,i
CS(=O)(=O)Nc1ccccc1C(=O)Nc1cc2c(cc1C(=O)O)OCCCO2,i,-6%,-4%,-2%,?
N#Cc1ccc(C(=O)N/N=C/c2cn(CC(=O)O)c3ccccc23)c(F)c1,i,0%,-58%,?,i
COc1cc(Cl)c(C)cc1NC(=O)CN1CCN(C(=O)C2CC2)CC1,i,-19%,-13%,?,21µM*
Cc1cc(C)c2nc(NNC(=O)c3ccc(S(=O)(=O)N4CCc5ccccc5C4)cc3)sc2c1,?,20%,?,12µM*,i
NCCN1C(=O)S/C(=C\c2ccc3c(c2)OCO3)C1=O,i,19%,-2%,-13%,i
COc1cccc(-n2nnc3c(=O)n(Cc4ccc(Br)cc4)cnc32)c1,i,0%,22%,-4%,i
CCOc1cc(C(=O)CSc2nnc(CNc3ccc(Cl)cc3)o2)ccc1NC(=O)CC,?,?,?,11%,21µM*
CC1(C)[C@@H](O)CC[C@]2(C)C3C(O)C=C4[C@H]5C[C@@](C)(CO)CC[C@]5(C)CC[C@]4(C)[C@]3(C)CC[C@@H]12 (some centres undefined),i,20%,13µM*,-4%,i
CCc1ccc(OCC(=O)c2c(O)c3ccccc3oc2=O)cc1,i,5%,?,9%,i
CNC(=O)/C(C#N)=C1\SC(Cc2ccc(F)cc2)C(=O)N1c1ccccc1C (centres undefined),i,-5%,19%,14%,i
COC(=O)c1nn(Cc2ccccc2)c(=O)c2ccccc12,i,-3%,12%,-2%,16µM*
SMILES,KB-3-1 cytotox,ELG1 repair inh,MCF10A rerep,SW480 rerep,KB-V1 cytotox
CCC(CC)C1=NN2C(=N)/C(=C\c3cc(C)n(-c4cccc(C)c4)c3C)C(=O)N=C2S1,i,5%,?,2%,i
CCC(=O)c1ccc(OC)c(OC)c1OCc1ccccc1,i,nt,-3%,-5%,i
O=C1/C(=C/C=C/c2ccccc2)Oc2c1ccc(O)c2CN1CCN(CCO)CC1,?,2%,?,24%,i
O=C(Cn1nnc(-c2ccccc2-n2cnnn2)n1)c1ccccc1,i,4%,18µM*,-20%,i
O=[N+]([O-])c1ccc(-n2cnc3ccccc32)c([N+](=O)[O-])c1,i,23µM*,?,?,i
CCN(CC)c1ccc(/C=N/NC(=O)c2c(Cl)cnn2C)c(O)c1,i,?,12µM*,?,?
CCCCCCN(C(=O)CCCN1C(=O)NC(c2ccc(-c3ccccc3)cc2)C(C(=O)OCc2ccccc2)=C1C)C(C)C(=O)NCCCC (centres undefined),i,?,-3%,0%,i
COc1ccc(CN2CN(c3ccc(Cl)cc3)C(=O)N(n3cnnc3)C2)cc1,i,-1%,2%,-5%,i
COc1ccccc1NC(=O)Cc1csc(NC(=S)Nc2ccccc2)n1,?,9%,?,2.6µM*,9.2µM*
COc1cc(C2CC(=O)Nc3ccccc3S2)cc(OC)c1OC (centres undefined),i,10µM*,?,5%,10µM*
COc1cc(OC)c(N(C)S(=O)(=O)c2cccc(C(=O)OCc3c(C)noc3C)c2)cc1Cl,i,18µM*,2%,-2%,?
CC1CCCC(NC(=O)CSc2ccc(F)cc2)C1C (centres undefined),i,-6%,2%,-19%,i
O=C(O)CSCc1nc2scc(-c3ccccc3)c2c(=O)[nH]1,i,10%,-27%,24%,i
Cc1ccc(C)c(S(=O)(=O)N2CCCC2CNC(=O)C(=O)NCc2ccccc2)c1 (centres undefined),i,-7%,-5%,3%,8.2µM*
O=c1c2sc3ccccc3c2n(Cc2cccc(C(F)(F)F)c2)c(=O)n1Cc1ccco1,i,nt,nt,nt,i
O=C(c1ccccc1)c1ccc(OCC(O)CN2CCN(S(=O)(=O)N3CCCCC3)CC2)cc1 (centres undefined),23µM*,18µM*,22%,9%,2.1µM*
O=C(NCCc1ccccc1)C(=O)NCC1OCCCN1S(=O)(=O)c1cc(F)ccc1F (centres undefined),i,-25%,0%,-1%,i
CC(=O)Oc1ccc(N(c2ccccc2)S(=O)(=O)c2ccc(C)cc2)cc1,?,?,?,?,15µM*
COc1ccccc1NC(=O)CSC1=NCCN1,i,?,-57%,-692%,i
O=C(Nc1nc2nc(-c3ccccc3)cc(-c3ccccc3)n2n1)c1ccco1,?,8.2µM*,-2%,0%,i
NC(=NCCc1ccccc1)NC(=O)c1cc(Cl)ccc1O,?,nt,?,21µM*,?
CCOC(=O)c1c(-c2cccs2)csc1NC(=O)C(C)(C)C,i,?,13µM*,-4%,15µM*
Oc1cccc(Nc2nc(N3CCOCC3)nc(N3CCOCC3)n2)c1,?,?,23µM*,?,i

# Assay outcomes: PubChem BioAssay, National Center for Advancing Translational Sciences (NCATS)
